Source: PubChem (National Center for Advancing Translational Sciences (NCATS))
This is a sample that favours compounds with a hit; in the whole collection about 8.8% have one here.
KB-V1 MDR tox – qHTS assay for MDR1-selective chemotherapeutics: Primary screen using the drug-selected MDR subline cells KB-V1; KB-V1 MDR cells viability, CellTiter-Glo, 72 h; 400,000 tested, 3.4% active; Potency, µM (titrated, usually from 46.1 µM), usual class: cytotoxic; note: nearly all actives have a fitted effect of over 60% in size
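Cytotoxicity via CellTiter-Glo luminescence after 72 h compound exposure at 37 degrees C. Cells: drug-selected KB-V1 line, DMEM phenol-red free plus 10% FBS. Compounds tested at multiple concentrations; normalized data fitted to concentration-effect curves.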
IL1B secr inh – qHTS for Inhibitors of Inflammasome Signaling: IL-1-beta AlphaLISA Primary Screen; THP-1 LPS/ATP IL-1B secretion, AlphaLISA, 16 h; hits give low values; activity change, % at 57.5 µM; 360,000 tested, 4.7% active; AID 743279, 2014; in the data active = activity change below about -50%; inconclusive = mostly about -30% to -49%
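THP-1 cells pretreated 1 hr with compounds (up to 57.5 uM final), then stimulated with LPS (250 ng/mL final) plus ATP (1.25 mM final); secreted IL-1B measured by AlphaLISA after 16 hr, decreased signal indicating inhibition.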
HT1080-NT tox – qHTS for induction of synthetic lethality in tumor cells producing 2HG: qHTS for the HT-1080-NT fibrosarcoma cell line; AID 686970, 2013; HT-1080-NT fibrosarcoma viability, CellTiter-Glo ATP luminescence, 48 h; Potency, µM (top dose mostly 46.1 µM), hits mostly cytotoxic; 360,000 tested, 1.6% active;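 note: NT is the 2HG producing partner of a matched IDH1 knockdown line; nearly all actives have a fitted effect of over 55% in size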
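A 48-hour cytotoxicity screen used HT-1080-NT cells plated 2 hours before compound delivery. ATP-based CellTiter-Glo luminescence measured viability, normalized to DMSO and no-cell controls.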
KB-3-1 cytotox – qHTS assay for MDR1-selective chemotherapeutics: Primary screen using the parental adenocarcinoma cell KB-3-1; KB-3-1 viability, CellTiter-Glo ATP luminescence, 72 h; Potency, µM (highest dose often 46.1 µM), actives largely listed as cytotoxic; 400,000 tested, 1.4% active; note: nearly all actives have a fitted effect of over 60% in size
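Cells are dispensed, compounds pinned in, plates held at 37 °C for 72 h, then CellTiter-Glo is added and luminescence read after 10 minutes. Cell line: parental KB-3-1 in phenol-red-free DMEM, 10% FBS.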
HT1080 IDH1KD tx – qHTS for induction of synthetic lethality in tumor cells producing 2HG: qHTS for the HT-1080-IDH1KD cell line | HT-1080 IDH1 knockdown viability, ATP luminescence, 48 h | Potency, µM (top dose mostly 46.1 µM), most hits filed as cytotoxic | 360,000 tested, 2% active | AID 686971, 2013
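Luminescent ATP read-out (CellTiter-Glo, 10 min at room temperature) after 48 h compound exposure at 37 °C gave viability of IDH1-knockdown HT-1080 cells. Activity was normalised to DMSO and cell-free wells, then fitted as concentration-response curves.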
A number is an active result; 0 = inactive; ? = inconclusive; - = not tested or not shown. Unless noted, calls come from the whole dose curve; as a rule, active = well fitted curve in the direction sought with a large enough effect; inconclusive = small, poorly fitted or top-dose-only effect, or another doubt; inactive = no such curve, though single readings can be large; an effect the other way counts as inactive or inconclusive.

SMILES	KB-V1 MDR tox	IL1B secr inh	HT1080-NT tox	KB-3-1 cytotox	HT1080 IDH1KD tx
CCOc1ccc2nc(NC(=O)c3ccoc3C)sc2c1	8.2µM	?	2.3µM	10µM	3.7µM
CC1=NOC(=O)/C1=C/c1ccc(O)cc1	?	0	0	0	0
Cc1ccc(CN2CCN(Cc3ccc(-n4cccn4)cc3)CC2CCO)cc1 (stereo not drawn)	?	0	0	0	0
COc1ccc(NC(=O)c2ccc(-c3ccc([N+](=O)[O-])cc3)o2)cc1OC	?	-76	0	0	0
O=C(Nc1ccc(Cl)cc1)C1Cc2c(-c3ccc(Cl)cc3)ccnc2O1 (stereo not drawn)	0	0	?	0	?
c1ccc(-n2nnnc2NCCc2c[nH]c3ccccc23)cc1	0	0	0	0	0
CCc1ccc(/C=C2/Sc3ccccc3N(CC(=O)NCCCN3CCOCC3)C2=O)cc1	0	-65	0	0	0
COC(=O)[C@@]1(Cc2ccc(OC)cc2)[C@H]2c3cc(C(=O)N4CCCC4)n(Cc4ccc(C)c(F)c4F)c3C[C@H]2CN1C(=O)c1ccccc1	7.3µM	0	?	?	?
C[C@@H]1CC=C[C@H]2[C@H]1C(=O)N(Cc1ccccc1)[C@H]2c1ccoc1	0	0	0	0	0
CC1=NN(c2ccccc2)C(=O)/C1=C/c1c(O)n(-c2ccc(F)cc2)[nH]c1=O	7.3µM	0	0	21µM	0
O=C(O)/C=C\C(=O)Nc1ccccc1C#Cc1ccc(Br)cc1	0	-98	?	?	?
C[C@@H]1CN([C@@H](C)CO)C(=O)Cc2cc(NC(=O)Nc3ccc(C(F)(F)F)cc3)ccc2O[C@@H]1CN(C)S(=O)(=O)c1ccc(Cl)cc1	0	?	?	?	23.1µM
CCOC(=O)COc1cc(Br)c(/C=N/Nc2ccccc2)cc1OC	0	-93	?	?	?
CCC1(c2ccc(Cl)cc2)NC(=O)N(CC(=O)NC2CCCC(C)C2C)C1=O (stereo not drawn)	0	-53	0	0	0
COc1cccc(CNC(=O)c2ccc(N3CCOCC3)c([N+](=O)[O-])c2)c1	0	0	0	0	0
O=C(C1=C[C@@H](c2ccc(C(F)(F)F)cc2)C[C@@H](OCc2ccc(CO)cc2)O1)N1CCN(Cc2ccccc2)CC1	?	-60	0	?	0
FC(F)(F)c1nnc2c(Sc3ccc(Cl)cc3)nc3ccccc3n12	?	-52.0	?	3.66µM	0
CCCCCCc1cc2cc(C(=O)Nc3ccccc3)c(=O)oc2cc1O	2.31µM	0	?	0	?
CCc1nc(SCc2ccc(Cl)cc2)n[nH]1	0	0	0	0	0
Cc1cccc(C)c1N1CCN(C(=O)N2CCCCC2)CC1	0	0	0	0	0
CCOc1cc(CNC(C)(C)CO)cc(Br)c1OCc1ccc(Cl)cc1Cl	?	?	11µM	0	10µM
O=C(c1ccc(Cn2cc(Cl)c([N+](=O)[O-])n2)cc1)N1CCN(Cc2ccccc2)CC1	?	?	0	0	0
COc1ccc(-n2c(SCC(=O)Nc3ccc4c(c3)OCO4)nc3c([nH]c4ccccc43)c2=O)cc1	0	-	-	0	-
COc1ccc(/C=N/Nc2nnc(C)n2N)cc1OC(C)=O	0	0	23µM	0	16µM
c1ccc(-c2nc3ccccc3[nH]2)cc1	0	0	0	0	0
SMILES	KB-V1 MDR tox	IL1B secr inh	HT1080-NT tox	KB-3-1 cytotox	HT1080 IDH1KD tx
COc1ccc(CNC(=O)c2cnn3c(C)c(Cc4c(F)cccc4Cl)c(C)nc23)cc1	0	-	-	?	-
CC(C)(C)c1ccc(C(=O)N/N=C/c2cccc(Cl)c2)cc1	23.1µM	?	?	?	?
Cc1cccc(NC(=O)CN(C)CC(=O)NC(c2ccccc2)c2ccccc2)c1C	3.3µM	0	0	0	0
CN(C)CCCn1c(N)c(S(=O)(=O)c2ccccc2)c2nc3ccccc3nc21	0	0	0	0	0
Cc1cccc(C(=O)NNC2=C(C(=O)C(F)(F)F)CCC2)c1O	0	0	21µM	?	21µM
CC1CC2C3CCC4=CC(=O)C=CC4(C)[C@@]3(Cl)C(O)CC2(C)C1(O)C(=O)CO (stereo partly drawn)	0	0	?	0	0
Cn1cnc([N+](=O)[O-])c1S(=O)(=O)Nc1ccccc1	?	-97.5	10.3µM	?	?
COc1ccc(CC(N)c2csc(NC(=O)Nc3cccc(C(F)(F)F)c3)n2)cc1 (stereo not drawn)	?	-57.2	18.4µM	?	16.4µM
CC1=Nc2ccccc2/C1=C/c1c(C)[nH]c2ccccc12	0	-72	?	?	?
Cc1sc(NC(=O)C2=COCCO2)c(C(N)=O)c1C	?	0	0	0	0
O=C(OC(C(=O)NC1CCCCC1)c1ccccc1F)c1ccco1 (stereo not drawn)	0	0	?	0	0
COc1ccc2nc(SC(C)C(=O)NC3CCCCC3)[nH]c2c1 (stereo not drawn)	0	0	0	0	0
O=C(C[n+]1ccc(/C=C/c2c[nH]c3ccccc23)c2ccccc21)c1ccccc1	0	-	-	0	-
COc1cc(CNCCNC(=O)c2nonc2N)ccc1OCc1ccc(Cl)cc1	?	-95	?	?	16µM
CC(C)CCN1CCN(Cc2cccc(C(F)(F)F)c2)CC1CCO (stereo not drawn)	?	0	0	0	0
Cc1ccc(Nc2ccc([N+](=O)[O-])cn2)cc1Cl	?	?	0	0	0
O=C(CCOc1ccccc1)Nc1ccnn1C1CCN(Cc2ccc(O)cc2)CC1	?	0	0	0	0
Cc1ccc(S(=O)(=O)N2CCN(C(=O)COC(=O)/C=C/c3cccc([N+](=O)[O-])c3)CC2)c(C)c1	?	0	0	0	0
Cn1ncc2c(Nc3cccc(Cl)c3)nc(Nc3cccc(Cl)c3)nc21	?	-81	15µM	?	21µM
C[C@@H](NC(=O)c1nc[nH]c1C(=O)N(C)Cc1ccccc1)c1ccccc1	0	0	0	0	0
COC(=O)c1cc(CSc2nc3ccccc3c(=O)n2C)oc1C	?	0	0	0	?
COCCCN1C(=O)C(=O)/C(=C(/O)c2ccc(S(=O)(=O)N3CCOCC3)cc2)C1c1ccc(OC)cc1 (stereo not drawn)	0	0	0	0	0
O=C(c1ccccc1)C1CCN(C(=O)c2ccc(Cl)cc2)CC1	0	0	0	0	0
O=C(c1cc(-c2ccncc2)nc2ccc(Br)cc12)N1CCN(Cc2ccc3c(c2)OCO3)CC1	?	-62.9	0	0	0
Cc1cccc(NC(=O)Cn2c(=O)n(CCCS(=O)(=O)C3CCCCC3)c(=O)c3ccccc32)c1	0	-	-	0	-
O=C1NC(Cc2ccc(O)cc2)c2nc3ccc(Br)cc3c(=O)n2-c2cc3ccccc3cc21 (stereo not drawn)	?	0	16µM	?	13µM
Cc1ccc(-c2csc(=Nc3cccnc3)n2CCCN2CCCC2=O)cc1C	?	-51.0	0	?	0
Cc1cc(N/N=C/c2ccccc2O)c2ccccc2n1	?	-63	0	13µM	0
